This note sets out measurements from PubChem BioAssay.

Assay [1] can be described thus: antimalarial activity against Dd2 strain (AID 2302;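 active = growth inhibition above 50% at the single 2 µM test dose, taken to imply half-maximal potency below 2 µM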;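 also: 0% = DMSO untreated growth and 100% = chloroquine plus artemisinin killed control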). Particulars: P. falciparum Dd2 in RBCs, LDH growth readout, 72 h; at 2 µM; active compounds read high.
The nature of assay [2]: HepG2 cytotoxicity, primary screen, cytotoxicity control for P. falciparum antimalarial project, cell-based, ATP luminescence (AID 2303;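 active = inhibition above 50%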;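 also: 0% = DMSO wells and 100% = digitonin-killed cells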). The note with it: HepG2 viability, 24-48 h, at 10 µM, active compounds read high.
The target of assay [3] is L-lactate dehydrogenase (Plasmodium falciparum (isolate CDC / Honduras)) (UniProt Q27743). As to the kind of experiment: PfLDH activity inhibition – cell lysate, 3D7 strain, counter-screen for P. falciparum growth inhibition project (AID 2304).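 Also: 0% = vehicle and 100% = reference inhibitor.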 Particulars: P. falciparum 3D7 crude extract, LDH APAD/NBT absorbance; at 2 µM; active compounds read high. For orientation: A counterscreen serves to expose hits that act by an unwanted route or on another target.

The nature of assay [4]: inhibition of 3D7 malaria parasite growth – strain 3D7 (AID 2306).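 Also: 0% = DMSO wells and 100% = chloroquine plus artemisinin control wells.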 Particulars: P. falciparum 3D7 erythrocytic growth, LDH absorbance, 72 h; at 2 µM; active compounds read high.
In assay [5] the target is Calcium-dependent protein kinase 1 (Plasmodium falciparum (isolate 3D7)) (UniProt P62344). Briefly: PfCDPK1 kinase inhibitors, biochemical, TCAMS library (AID 1159585; cut-off not given, nearly all actives have IC50 up to about 0.98 µM;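 also: inhibitors leave more ATP so luminescence rises with inhibition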). The note with it: recombinant PfCDPK1, Kinase-Glo ATP depletion luminescence.
Assay [6] deals with Plasmodium falciparum protein kinase 6 (PK6, PF3D7_1337100) (UniProt Q8IDW1). As to the kind of experiment: PfPK6 kinase inhibitors, biochemical, TCAMS library (AID 1159586). Particulars: recombinant PfPK6, Kinase-Glo ATP depletion luminescence.
The target in assay [7] is Protein kinase 7 (PK7), Plasmodium falciparum 3D7 (PF3D7_0213400) (UniProt Q7YTF7). As to the kind of experiment: inhibition of Plasmodium PK7 catalytic activity – biochemical, TCAMS antimalarial set, Kinase-Glo luminescence (AID 1159587). The note with it: recombinant PfPK7, Kinase-Glo ATP depletion luminescence. In general terms: In Kinase-Glo more light means more ATP remaining.

Assay [8] addresses Calcium-dependent protein kinase 4 (Plasmodium falciparum (isolate 3D7)) (UniProt Q8IBS5). Briefly: PfCDPK4 kinase inhibitors, biochemical, TCAMS library (AID 1159588; cut-off not given, nearly all actives have IC50 up to about 0.91 µM). Particulars: recombinant PfCDPK4, Kinase-Glo ATP depletion luminescence.

A number with no mark means an inactive call. For some of these results: Potency and affinity values are given separately. Activity calls are given as the source filed them. Unless noted, no rule for the calls is given here.

Sequence of Plasmodium falciparum protein kinase 6 (PK6, PF3D7_1337100) (Q8IDW1 1-305): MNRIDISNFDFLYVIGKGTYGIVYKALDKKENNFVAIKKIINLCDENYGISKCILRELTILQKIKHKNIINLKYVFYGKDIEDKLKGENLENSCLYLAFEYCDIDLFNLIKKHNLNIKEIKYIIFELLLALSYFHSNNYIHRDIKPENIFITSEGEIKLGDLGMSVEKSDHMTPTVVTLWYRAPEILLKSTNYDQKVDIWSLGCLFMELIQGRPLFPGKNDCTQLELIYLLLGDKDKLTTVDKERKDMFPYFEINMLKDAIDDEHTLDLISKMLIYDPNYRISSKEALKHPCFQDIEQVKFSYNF
Sequence of L-lactate dehydrogenase (Plasmodium falciparum (isolate CDC / Honduras)) (Q27743 whole entry, looked up): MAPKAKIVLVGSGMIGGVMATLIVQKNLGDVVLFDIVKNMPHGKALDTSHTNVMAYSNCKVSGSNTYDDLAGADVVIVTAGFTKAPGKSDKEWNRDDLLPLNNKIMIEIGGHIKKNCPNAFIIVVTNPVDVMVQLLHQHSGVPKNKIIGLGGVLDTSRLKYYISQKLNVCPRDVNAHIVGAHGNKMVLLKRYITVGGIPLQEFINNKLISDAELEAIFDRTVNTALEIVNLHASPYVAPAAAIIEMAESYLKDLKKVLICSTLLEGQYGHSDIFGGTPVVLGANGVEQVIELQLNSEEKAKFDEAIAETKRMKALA
Sequence of Calcium-dependent protein kinase 1 (Plasmodium falciparum (isolate 3D7)) (P62344 whole entry, looked up): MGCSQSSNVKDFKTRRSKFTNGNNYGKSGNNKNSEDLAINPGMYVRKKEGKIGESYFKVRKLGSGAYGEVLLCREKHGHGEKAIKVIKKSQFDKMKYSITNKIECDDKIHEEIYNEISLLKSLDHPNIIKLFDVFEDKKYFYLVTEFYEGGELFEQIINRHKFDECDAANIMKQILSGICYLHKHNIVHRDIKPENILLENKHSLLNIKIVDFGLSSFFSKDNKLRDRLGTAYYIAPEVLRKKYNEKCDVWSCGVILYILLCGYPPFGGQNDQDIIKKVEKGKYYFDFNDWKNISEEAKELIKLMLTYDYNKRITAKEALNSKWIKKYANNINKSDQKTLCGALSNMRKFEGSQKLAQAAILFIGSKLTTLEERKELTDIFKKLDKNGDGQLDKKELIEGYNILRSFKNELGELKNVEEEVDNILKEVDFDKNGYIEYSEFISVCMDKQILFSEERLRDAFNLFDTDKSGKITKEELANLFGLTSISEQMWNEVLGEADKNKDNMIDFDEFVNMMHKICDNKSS
Sequence of Protein kinase 7 (PK7), Plasmodium falciparum 3D7 (PF3D7_0213400) (Q7YTF7 1-343): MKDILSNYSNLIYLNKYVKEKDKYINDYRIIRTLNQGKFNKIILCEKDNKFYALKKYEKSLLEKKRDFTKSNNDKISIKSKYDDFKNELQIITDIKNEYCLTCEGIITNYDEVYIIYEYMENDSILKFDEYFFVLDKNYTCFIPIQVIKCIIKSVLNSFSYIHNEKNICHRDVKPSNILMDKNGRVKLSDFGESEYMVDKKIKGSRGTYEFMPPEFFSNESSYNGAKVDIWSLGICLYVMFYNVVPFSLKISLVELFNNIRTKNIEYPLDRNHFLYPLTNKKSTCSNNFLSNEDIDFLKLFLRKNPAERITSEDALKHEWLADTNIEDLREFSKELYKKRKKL
Sequence of Calcium-dependent protein kinase 4 (Plasmodium falciparum (isolate 3D7)) (Q8IBS5 whole entry, looked up): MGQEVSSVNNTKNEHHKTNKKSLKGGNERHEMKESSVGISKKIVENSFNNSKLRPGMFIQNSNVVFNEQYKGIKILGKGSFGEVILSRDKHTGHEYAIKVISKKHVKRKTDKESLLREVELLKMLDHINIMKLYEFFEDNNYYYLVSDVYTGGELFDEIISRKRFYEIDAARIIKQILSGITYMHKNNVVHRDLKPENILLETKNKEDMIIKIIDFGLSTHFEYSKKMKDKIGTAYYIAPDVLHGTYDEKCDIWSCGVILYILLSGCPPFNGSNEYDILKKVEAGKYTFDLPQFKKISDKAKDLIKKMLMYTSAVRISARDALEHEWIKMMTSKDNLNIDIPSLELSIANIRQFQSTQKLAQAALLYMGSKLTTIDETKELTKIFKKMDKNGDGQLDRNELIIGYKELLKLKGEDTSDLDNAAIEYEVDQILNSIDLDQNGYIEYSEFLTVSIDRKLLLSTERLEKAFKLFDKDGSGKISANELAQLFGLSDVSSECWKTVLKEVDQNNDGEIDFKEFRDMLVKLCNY

Consider `OC(Cn1ccnc1)(c1ccc(Cl)cc1Cl)C1CCCCC1` (stereo not given), for which the results for the growth inhibition in assay [1] and in assay [4] were 58% (active) and 98% (active), respectively. Further, the inhibition in assay [2] and in assay [3] was 7% each time. Besides, the outcome in assay [5], in assay [6], in assay [7] and in assay [8] was inactive.
Take `Cc1cccc2[nH]c(-c3ccc(-c4cccc(NC(=O)Nc5ccc6c(c5)OCO6)c4)cc3)nc12`: the growth inhibition in assay [1] is 39%; in assay [4], 100% (active). Further, the inhibition – broadly, the change of the read-out against control, counted positive when it falls – in assay [2] was 28%; in assay [3], -8%. Also, the result in assay [5], in assay [6], in assay [7] and in assay [8] was inactive.
As for `CN(C)CCCNc1nccc(N(C)c2ccc(NC(=O)Nc3cc(C(F)(F)F)ccc3F)cc2)n1`, the growth inhibition was 25% in assay [1] and 93% (active) in assay [4]. The inhibition in assay [2] was 97% (active); in assay [3] it was 2%. Further, the result in assay [5], in assay [6], in assay [7] and in assay [8] was inactive.
In the case of `CCNc1cc(C(=O)N[C@@H](Cc2ccccc2)[C@H](O)CNCc2cc(OC)cc(OC)c2)cc(N2CCCC2=O)c1`, the growth inhibition in assay [1] is 75% (active); in assay [4], 100% (active). For the same compound, the inhibition is -7% in assay [2] and 2% in assay [3]. The outcome in assay [5], in assay [6], in assay [7] and in assay [8] was inactive.
On to `CC(C)CC(=O)N(Cc1ccc(-c2ccc(CNC3Cc4ccccc4C3)cc2)cc1)C1CCNCC1`, for which the results for the growth inhibition in assay [1] and in assay [4] were 65% (active) and 85% (active), respectively. Besides, the values for the inhibition in assay [2] and in assay [3] were 20% and -5%, respectively. In addition, the result in assay [5], in assay [6], in assay [7] and in assay [8] was inactive.
As for `Cc1nnsc1C(=O)Nc1cccc(-c2cccc(-c3nc4c(C)cccc4[nH]3)c2)c1`, the growth inhibition in assay [1] is 80% (active); in assay [4], 99% (active). In addition, the figures for the inhibition in assay [2] and in assay [3] were 22% and 4%, respectively. For the same compound, the result in assay [5], in assay [6], in assay [7] and in assay [8] was inactive.
With `COc1cccc(C2CCN(CCN3CCC(NC(=O)c4ccc(-c5ccc(C#N)cc5)cc4)CC3)CC2)c1`, the figures for the growth inhibition in assay [1] and in assay [4] were 47% and 98% (active), respectively. The inhibition is 28% in assay [2] and 6% in assay [3]. The result in assay [5], in assay [6], in assay [7] and in assay [8] was inactive.
As to `Cc1cc(Nc2ccnc(-c3ccc(Cl)cc3)n2)ccn1`, the growth inhibition is 23% in assay [1] and 94% (active) in assay [4]. Also, the results for the inhibition in assay [2] and in assay [3] were 6% and -4%, respectively. In addition, the outcome in assay [5], in assay [6], in assay [7] and in assay [8] was inactive.
On to `COc1ccc2nc(C)cc(NN=Cc3cccc([N+](=O)[O-])c3)c2c1`, for which the figures for the growth inhibition in assay [1] and in assay [4] were 97% (active) and 102% (active), respectively. The inhibition is 6% in assay [2] and 7% in assay [3]. Further, the outcome in assay [5], in assay [6], in assay [7] and in assay [8] was inactive.
As for `CC(C)CCNC(=O)c1cnc2c(O)cccc2c1Nc1cccc(NC(=O)c2ccc(F)cc2)c1`, the growth inhibition in assay [1] was 43%; in assay [4], 93% (active). Moreover, the results for the inhibition in assay [2] and in assay [3] were 51% (active) and -1%, respectively. The outcome in assay [5], in assay [6], in assay [7] and in assay [8] was inactive.
For the compound `N#CN1CC[C@@H](OC(=O)N[C@@H]2C[C@H]2c2ccccc2)C1`, the growth inhibition is 56% (active) in assay [1] and 84% (active) in assay [4]. Moreover, the inhibition was -1% in assay [2] and -2% in assay [3]. Further, the outcome in assay [5], in assay [6], in assay [7] and in assay [8] was inactive.
With `O=c1[nH]c2ccc3[nH]cccc3c2c1C=Nc1ccc(Cn2ccnc2)cc1`, the growth inhibition is 85% (active) in assay [1] and 101% (active) in assay [4]. Also, the inhibition in assay [2] was 33%; in assay [3], 1%. Besides, the outcome in assay [5], in assay [6], in assay [7] and in assay [8] was inactive.
As for `CN(C)CCOc1ccc(N2CCN(CCCCNC(=O)c3ccc(NC(=O)c4ccc(Cl)cc4)cc3)CC2)cc1`, the values for the growth inhibition in assay [1] and in assay [4] were 98% (active) and 99% (active), respectively. The figures for the inhibition in assay [2] and in assay [3] were 13% and 0%, respectively. Further, the outcome in assay [5], in assay [6], in assay [7] and in assay [8] was inactive.
`CCN(CCN(C)C)Cc1ccc(-c2ccc(NS(=O)(=O)c3cccc(Cl)c3)cc2)cc1`: the growth inhibition is 40% in assay [1] and 97% (active) in assay [4]. Also, the results for the inhibition in assay [2] and in assay [3] were 43% and 4%, respectively. The outcome in assay [5], in assay [6], in assay [7] and in assay [8] was inactive.
Consider `CN1CCC(NCc2cccc(-c3ccc(S(=O)(=O)NCCN4CCCC4)s3)c2)CC1`, for which the growth inhibition in assay [1] is 1%; in assay [4], 91% (active). In addition, the inhibition is 10% in assay [2] and -5% in assay [3]. The result in assay [5], in assay [6], in assay [7] and in assay [8] was inactive.
Regarding `Cc1ccc2nc(C)cc(NN=Cc3ccccc3Cl)c2c1`, the growth inhibition in assay [1] is 62% (active); in assay [4], 100% (active). The inhibition in assay [2] is 6%; in assay [3] it was -2%. For the same compound, the outcome in assay [5], in assay [6], in assay [7] and in assay [8] was inactive.
Turning to `CCN(CCCN1CCCCC1)c1nc(C)cc(Nc2ccc(Cl)cc2)n1`, the growth inhibition in assay [1] was 92% (active); in assay [4] it was 98% (active). In addition, the inhibition in assay [2] was 30%; in assay [3], 3%. Also, the outcome in assay [5], in assay [6], in assay [7] and in assay [8] was inactive.
Take `CS(=O)(=O)CCNCc1ccc(-c2ccc3c(Nc4ccc(Cl)cc4F)ccnc3c2)o1`: the growth inhibition was 98% (active) in assay [1] and 99% (active) in assay [4]. Further, the inhibition in assay [2] is 6%; in assay [3], -3%. Further, the result in assay [5], in assay [6], in assay [7] and in assay [8] was inactive.
As for `Cn1ccc(C(=O)Nc2ccc3c(c2)CN(Cc2ccc(N4CCCC4)o2)CCC3)n1`, the growth inhibition in assay [1] was 72% (active); in assay [4], 80% (active). Besides, the inhibition is 19% in assay [2] and 4% in assay [3]. Further, the result in assay [5], in assay [6], in assay [7] and in assay [8] was inactive.
Consider `Cc1cc(CN2CC[C@H](NC(=O)c3ccc(Cl)c(Cl)c3)C2)ccc1OCCN1CCCC1`, for which the growth inhibition in assay [1] was 92% (active); in assay [4], 101% (active). Further, the inhibition was 56% (active) in assay [2] and 0% in assay [3]. The outcome in assay [5], in assay [6], in assay [7] and in assay [8] was inactive.
